Assays:
Test in all cases: DAPPL (digital affinity profiling via proximity ligation, sequencing); 10 mM Tris-HCl pH 7.5, 50 mM NaCl, 1 mM DTT, 4% glycerol, room temperature, 30 min; GST-TFs on glutathione beads, 16-mer random dsDNA library, 0.1% formaldehyde crosslink after washing; high values mean tight binding
Details in all cases: protein: recombinant; tags: N-terminal GST; dsDNA, one strand shown
GABPA = biological target: T1, GABPA (Homo sapiens, UniProt Q06546 1-454)
T1 sequence: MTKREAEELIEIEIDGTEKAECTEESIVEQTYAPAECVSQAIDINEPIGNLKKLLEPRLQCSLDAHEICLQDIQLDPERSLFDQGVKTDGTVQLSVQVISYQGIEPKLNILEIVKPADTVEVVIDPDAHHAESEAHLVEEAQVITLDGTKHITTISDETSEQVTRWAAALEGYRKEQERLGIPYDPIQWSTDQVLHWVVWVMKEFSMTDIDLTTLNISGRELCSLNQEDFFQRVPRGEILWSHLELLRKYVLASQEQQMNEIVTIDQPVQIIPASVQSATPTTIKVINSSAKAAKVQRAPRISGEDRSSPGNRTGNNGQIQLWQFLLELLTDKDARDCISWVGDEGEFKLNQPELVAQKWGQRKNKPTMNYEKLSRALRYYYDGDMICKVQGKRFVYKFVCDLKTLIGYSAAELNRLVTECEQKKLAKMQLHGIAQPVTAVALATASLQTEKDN
Procedure, shortened: (§1)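 Yeast served to express human transcription factors as GST fusions, which were then captured on glutathione beads and labelled with DNA barcodes. Pooled with a tag-only sample, they were incubated with 200 nmole of a 16-mer random double-stranded DNA library for 30 min at room temperature in Tris/NaCl/DTT/glycerol buffer, washed, crosslinked with 0.1% formaldehyde, ligated by proximity, amplified by PCR and sequenced. Dividing each hexamer's read frequency for a factor by its frequency for the tag-only sample gives the binding signal.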

ERG = biological target: T2, ERG (Homo sapiens, UniProt P11308 1-479)
T2 sequence: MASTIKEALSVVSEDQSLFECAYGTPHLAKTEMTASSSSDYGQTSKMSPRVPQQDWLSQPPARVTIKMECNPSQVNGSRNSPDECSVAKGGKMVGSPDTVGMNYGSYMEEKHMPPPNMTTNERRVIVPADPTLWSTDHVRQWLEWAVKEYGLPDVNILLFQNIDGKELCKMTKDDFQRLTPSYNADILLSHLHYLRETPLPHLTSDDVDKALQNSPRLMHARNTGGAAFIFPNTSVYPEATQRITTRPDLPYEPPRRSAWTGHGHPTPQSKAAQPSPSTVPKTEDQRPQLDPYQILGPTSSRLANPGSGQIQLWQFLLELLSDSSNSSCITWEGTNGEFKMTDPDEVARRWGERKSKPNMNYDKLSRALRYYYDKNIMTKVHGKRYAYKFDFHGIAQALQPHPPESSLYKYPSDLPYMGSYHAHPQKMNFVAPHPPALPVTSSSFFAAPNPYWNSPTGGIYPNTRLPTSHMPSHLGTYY
Procedure, shortened: as §1

ELF4 = ELF4 (Homo sapiens, UniProt Q99607 1-663)
Procedure, shortened: as §1

ELK4 = biological target: T3, ELK4 (Homo sapiens, UniProt P28324-2 1-405)
T3 sequence: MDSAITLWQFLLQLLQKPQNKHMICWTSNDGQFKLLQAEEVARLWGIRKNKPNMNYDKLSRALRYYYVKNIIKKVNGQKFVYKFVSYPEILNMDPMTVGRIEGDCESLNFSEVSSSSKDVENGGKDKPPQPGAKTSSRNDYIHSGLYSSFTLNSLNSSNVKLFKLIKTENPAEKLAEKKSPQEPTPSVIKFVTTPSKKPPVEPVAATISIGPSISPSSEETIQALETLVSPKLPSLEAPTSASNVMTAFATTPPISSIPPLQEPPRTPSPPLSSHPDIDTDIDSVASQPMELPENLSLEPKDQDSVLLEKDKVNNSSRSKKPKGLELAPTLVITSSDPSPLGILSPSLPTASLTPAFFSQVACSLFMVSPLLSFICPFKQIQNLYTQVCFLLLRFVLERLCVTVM
Procedure, shortened: as §1

ETV3L = biological target: T4, ETV3L (Homo sapiens, UniProt Q6ZN32 1-361)
T4 sequence: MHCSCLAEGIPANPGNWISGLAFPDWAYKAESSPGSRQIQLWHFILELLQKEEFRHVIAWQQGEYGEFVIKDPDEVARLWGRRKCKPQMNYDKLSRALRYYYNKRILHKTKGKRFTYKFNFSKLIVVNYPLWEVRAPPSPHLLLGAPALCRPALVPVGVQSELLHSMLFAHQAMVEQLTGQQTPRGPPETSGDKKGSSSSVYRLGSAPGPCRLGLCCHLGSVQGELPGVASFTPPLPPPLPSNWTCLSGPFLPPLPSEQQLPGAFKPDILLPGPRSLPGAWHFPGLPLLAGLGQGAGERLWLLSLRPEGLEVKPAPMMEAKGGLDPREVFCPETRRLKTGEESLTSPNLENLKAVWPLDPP
Procedure, shortened: as §1

ETV7 = biological target: T5, ETV7 (Homo sapiens, UniProt Q9Y603 1-341)
T5 sequence: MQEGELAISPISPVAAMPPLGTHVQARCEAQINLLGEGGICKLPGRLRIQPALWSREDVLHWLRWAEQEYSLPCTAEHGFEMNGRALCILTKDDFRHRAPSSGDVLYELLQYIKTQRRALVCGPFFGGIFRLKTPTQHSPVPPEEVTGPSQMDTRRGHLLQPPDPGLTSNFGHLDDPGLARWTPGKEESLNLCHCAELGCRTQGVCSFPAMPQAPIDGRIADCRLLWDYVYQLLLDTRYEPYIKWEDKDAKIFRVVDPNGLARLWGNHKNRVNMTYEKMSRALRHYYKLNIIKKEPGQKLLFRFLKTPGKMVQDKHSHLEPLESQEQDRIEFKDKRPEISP
Procedure, shortened: as §1

ETV6 = ETV6 (Homo sapiens, UniProt P41212 1-452)
Procedure, shortened: as §1

Chain of ELF4 (Q99607 whole entry): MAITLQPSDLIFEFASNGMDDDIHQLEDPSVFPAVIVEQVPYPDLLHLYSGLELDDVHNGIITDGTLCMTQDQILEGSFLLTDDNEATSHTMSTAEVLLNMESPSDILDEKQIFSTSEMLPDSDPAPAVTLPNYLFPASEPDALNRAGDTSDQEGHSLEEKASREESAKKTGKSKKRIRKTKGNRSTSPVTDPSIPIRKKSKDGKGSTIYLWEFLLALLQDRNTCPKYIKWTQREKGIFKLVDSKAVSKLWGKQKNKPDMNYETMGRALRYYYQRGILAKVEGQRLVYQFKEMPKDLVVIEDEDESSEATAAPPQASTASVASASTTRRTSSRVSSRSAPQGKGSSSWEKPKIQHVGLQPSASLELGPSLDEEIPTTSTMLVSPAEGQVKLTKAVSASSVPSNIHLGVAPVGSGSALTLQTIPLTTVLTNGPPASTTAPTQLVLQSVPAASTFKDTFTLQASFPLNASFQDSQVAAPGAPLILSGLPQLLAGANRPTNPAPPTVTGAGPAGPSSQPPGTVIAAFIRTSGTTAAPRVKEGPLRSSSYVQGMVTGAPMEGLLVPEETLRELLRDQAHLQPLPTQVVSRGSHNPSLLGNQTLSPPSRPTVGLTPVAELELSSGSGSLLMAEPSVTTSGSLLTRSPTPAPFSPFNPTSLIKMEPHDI
Chain of ETV6 (P41212 whole entry): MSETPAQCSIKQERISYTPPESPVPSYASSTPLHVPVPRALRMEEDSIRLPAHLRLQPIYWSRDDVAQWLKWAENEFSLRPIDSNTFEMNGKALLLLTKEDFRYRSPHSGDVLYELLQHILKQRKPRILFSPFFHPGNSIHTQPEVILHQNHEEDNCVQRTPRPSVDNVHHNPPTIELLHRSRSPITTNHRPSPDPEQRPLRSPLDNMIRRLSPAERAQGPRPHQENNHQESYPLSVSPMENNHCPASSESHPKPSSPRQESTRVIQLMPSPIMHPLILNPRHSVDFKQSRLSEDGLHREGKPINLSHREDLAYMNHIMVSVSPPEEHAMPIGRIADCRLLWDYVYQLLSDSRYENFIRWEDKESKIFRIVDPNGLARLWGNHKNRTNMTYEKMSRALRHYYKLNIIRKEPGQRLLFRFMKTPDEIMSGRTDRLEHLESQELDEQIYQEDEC

GTGCCC
binding signal (GABPA): 1.01 fold enrichment (6-mer frequency, TF over GST control)
binding signal (ERG): 1.08 fold enrichment (6-mer frequency, TF over GST control)
binding signal (ELF4): 1.03 fold enrichment (6-mer frequency, TF over GST control)
binding signal (ELK4): 1.07 fold enrichment (6-mer frequency, TF over GST control)
binding signal (ETV3L): 1 fold enrichment (6-mer frequency, TF over GST control)
binding signal (ETV7): 1.01 fold enrichment (6-mer frequency, TF over GST control)
binding signal (ETV6): 1 fold enrichment (6-mer frequency, TF over GST control)

Source: article PMC7862700, “An all-to-all approach to the identification of sequence-specific readers for epigenetic DNA modifications on cytosine”
